# Measurements from ChEMBL document CHEMBL3433997, “St. Jude Leishmania screening dataset” (2016).
# Columns and labels:
# Format in all cases: functional
# [1] = biological target: Solute carrier family 2, facilitated glucose transporter member 1 (Homo sapiens) (UniProt P11166); experiment: ST_JUDE_LEISH: Cytotoxicity at 2uM final concentration against transgenic Leishmania Mexicana promastigotes LmGLUT1 that are glucose transport deficient and complemented with the human glucose transporter GLUT1. Activity is measured by DNA content using SYBR green in vitro
# Solute carrier family 2, facilitated glucose transporter member 1 (Homo sapiens), sequence (P11166 whole entry): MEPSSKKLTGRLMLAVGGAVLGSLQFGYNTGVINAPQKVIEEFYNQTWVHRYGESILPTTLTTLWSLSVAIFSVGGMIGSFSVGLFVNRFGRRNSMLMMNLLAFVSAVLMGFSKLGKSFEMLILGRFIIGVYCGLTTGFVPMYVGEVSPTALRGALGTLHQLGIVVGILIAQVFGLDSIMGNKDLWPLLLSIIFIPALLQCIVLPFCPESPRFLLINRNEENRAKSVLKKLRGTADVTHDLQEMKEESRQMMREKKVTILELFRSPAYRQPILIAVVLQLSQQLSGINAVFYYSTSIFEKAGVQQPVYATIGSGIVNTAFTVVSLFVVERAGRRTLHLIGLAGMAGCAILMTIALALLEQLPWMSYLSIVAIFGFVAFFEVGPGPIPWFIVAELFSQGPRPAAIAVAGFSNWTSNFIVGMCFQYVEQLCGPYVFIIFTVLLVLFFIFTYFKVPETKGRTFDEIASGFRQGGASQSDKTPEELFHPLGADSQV
# [2] = biological target: Hexose transporter 1 (Plasmodium falciparum) (UniProt O97467); experiment: ST_JUDE_LEISH: Cytotoxicity at 2uM final concentration against transgenic Leishmania Mexicana promastigotes LmPfHT that are glucose transport deficient and complemented with the Plasmodium falciparum hexose transporter. Activity is measured by DNA content using SYBR green in vitro
# [3] = biological target: Glucose transporter (Leishmania mexicana) (UniProt O61059); experiment: ST_JUDE_LEISH: Cytotoxicity at 2uM final concentration against transgenic Leishmania Mexicana promastigotes LmGT2 that are glucose transport deficient and complemented with the L. Mexicana glucose transporter 2. Activity is measured by DNA content using SYBR green in vitro
SMILES,inhibition [1] [%],inhibition [2] [%],inhibition [3] [%]
Cc1ccc2c(=O)c3cc(C)ccc3[nH]c2c1,3.4,0.93,0.54
Cc1cc2[nH]c(-c3ccc(C(=O)NCCCN4CCN(c5cccc(Cl)c5)CC4)s3)nc2cc1Cl,3.07,3.29,2.02
O=C(Nc1ccc(OC2CCN(Cc3ccsc3)CC2)c(Cl)c1)c1cccs1,7.63,2.38,2.85
CCOc1ccccc1C1C(C(=O)C(C)(C)C)N2c3ccc(Br)cc3C=CC2C12C(=O)c1ccccc1C2=O (stereo not drawn),72.3,76.5,57.1
CCCCOc1ccc(-c2nc3ccccc3[nH]2)cc1,9.74,8.64,2.74
CCN(CC)C(=O)C1CCCN(c2cc(C)nc(Nc3ccc(Cl)cc3)n2)C1 (stereo not drawn),0.86,1.03,0.51
COC(=O)c1cccc(CNCc2cccc(-c3ccc(-c4nc5ccccc5[nH]4)s3)c2)c1,0.25,2.5,1.96
O=C(c1cc(C(=O)Nc2ccc(F)cc2)c(=O)n(-c2ccc(F)cc2)c1)c1cc(Cl)ccc1O,0.23,2.19,0.22
COc1nc2c(CCN3CC[C@@H](NCc4cc(C#N)c5c(c4)CCO5)[C@@H](O)C3)ccnc2cc1F,7.43,4.07,0.66
N=C1N=C(N)NC2(CCCCC2)N1OCC1CCCCC1,-0.96,-0.44,-1.26
CCOC(=O)c1c(C)noc1Nc1cccc(C)c1C,-3.16,-1.56,-4.02
CC(Cc1ccc(C(=O)N2CCN(C(=O)c3ccc(CC(C)NCCc4cccc(Cl)c4)cc3)CC2)cc1)NCCc1cccc(Cl)c1 (stereo not drawn),6.51,3.6,5.54
CC(CN1CCN(C)CC1)C(=O)Nc1ccc(-c2cccc(-c3nc4cc(C(F)(F)F)ccc4[nH]3)c2)cc1 (stereo not drawn),-0.51,0.32,-2.84
Cc1c(N)ccc2[nH]c(-c3ccc(N)cc3)nc12,3.21,4.3,2.89
COc1ccc(Nc2nccc(NCCNC(=O)c3cc4ccccc4s3)n2)cc1,5.11,3.59,-0.64
Cc1ccc(CN2CCN(c3cc4c(cc3Cl)CCN4C(=O)Cc3ccc(Cl)c(NC(=O)Nc4cccc(C#N)c4)c3)CC2)cc1,-1.29,-1.46,-0.62

SMILES,inhibition [1] [%],inhibition [2] [%],inhibition [3] [%]
Cc1onc(-c2ccccc2)c1-c1nc(NCc2ccccc2Cl)no1,2.36,2.64,1.32
COc1ccc2c(c1)CC(C)(C)NC2CCCCCCCCC1NC(C)(C)Cc2cc(OC)ccc21 (stereo not drawn),2.26,2.26,0.77
C[C@@H](Nc1nc(NCc2ccccc2)c2sccc2n1)c1ccccc1,24,22.3,8.39
Nc1nccc2ccc(-c3ccnc(NCc4cccnc4)n3)cc12,9.29,7.15,11.2
CC(=O)NCCNc1nccc(N2CCc3ncnc(Nc4ccc(OCc5ccccn5)c(Cl)c4)c3C2)n1,0.91,1.71,1.9
Cc1noc(C)c1-c1ccc2c(Nc3ccccc3C(C)(C)C)c(C(=O)NCc3ccc(C(F)(F)F)cc3)cnc2c1,3.44,5.41,3.69
CC(=O)N1CCC(C(=O)Nc2ccc(-c3cccc(-c4nc5cccc(C)c5[nH]4)c3)cc2)CC1,2.37,0.21,0.44
NC(=O)c1cccc(C(=O)Nc2ccc(-c3cccc(-c4nc5cc(C(F)(F)F)ccc5[nH]4)c3)cc2)c1,0.39,-0.82,-2.19
COc1cc(CNC[C@@H](O)[C@H](Cc2ccccc2)NC(=O)c2cc(C3CCCC3)cc(N3CCCCS3(=O)=O)c2)cc(OC)c1,5.15,5.6,6.05
COc1cc(F)c2ncc(Cl)c(CCN3CCC(NCc4ccc5c(n4)NC(=O)CS5)CC3)c2c1,8.34,8.44,-2.08
COc1cccc(CCc2ccc(O)c3c2C[C@H]2C[C@H]4[C@H](N(C)C)C(O)=C(C(N)=O)C(=O)[C@@]4(O)C(O)=C2C3=O)c1,4.53,4.13,1.64
COc1cc(F)c2ncc(Cl)c(CCN3CCC(NCc4ccc5c(c4)NC(=O)CS5)CC3)c2c1,15.1,18.3,8.82
COc1ccc2nccc([C@@H](O)CN3CCC(NC(=O)[C@@H]4Cc5ccccc5CN4C(=O)OC(C)(C)C)CC3)c2c1,8.19,6.18,3.12
CC(=O)Nc1ccc(Nc2ncc([N+](=O)[O-])c(Nc3ccccc3C(N)=O)n2)cc1,3.27,1.61,1.93
COC(=O)c1cc(C(O)CNC(C)CCc2cccc(F)c2)ccc1O (stereo not drawn),2.72,2.7,2.89
